Here are results for 40 compounds from ChEMBL document CHEMBL3988442, “University of Dundee, Small-Polar-MMV Screening Library” (2021).

The assay has as its target T1, Aspartate--tRNA(Asp/Asn) ligase (Mycobacterium tuberculosis (strain ATCC 25618 / H37Rv)) (UniProt P9WFW3).
T1 sequence (whole entry): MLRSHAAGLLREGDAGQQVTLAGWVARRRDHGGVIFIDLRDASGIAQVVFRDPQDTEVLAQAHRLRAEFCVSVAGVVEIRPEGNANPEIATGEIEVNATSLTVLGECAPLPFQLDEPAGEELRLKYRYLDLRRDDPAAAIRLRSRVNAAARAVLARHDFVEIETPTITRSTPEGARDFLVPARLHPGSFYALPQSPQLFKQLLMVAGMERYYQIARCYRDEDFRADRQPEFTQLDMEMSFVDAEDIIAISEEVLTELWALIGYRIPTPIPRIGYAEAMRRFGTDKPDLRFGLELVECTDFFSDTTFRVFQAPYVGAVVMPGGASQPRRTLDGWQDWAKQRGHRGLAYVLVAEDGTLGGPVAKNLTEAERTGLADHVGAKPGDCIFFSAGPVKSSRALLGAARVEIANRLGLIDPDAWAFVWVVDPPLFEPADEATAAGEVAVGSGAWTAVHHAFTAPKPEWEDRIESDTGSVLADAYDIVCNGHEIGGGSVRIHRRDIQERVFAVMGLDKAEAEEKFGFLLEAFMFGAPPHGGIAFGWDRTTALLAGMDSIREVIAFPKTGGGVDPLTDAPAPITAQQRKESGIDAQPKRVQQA
The assay can be described thus: Assay for Asp RNA synthetase-1 from Mycobacterium tuberculosis. The assay is classed as functional. Also noted: scale not given: in the data most compounds retested in dose-response had high values. As to conditions: 30 µM.
`O=C(c1cccc(OC2CCCC2)c1)N1CCCC(n2cncn2)C1` (stereo not given): the Percent Effect is -0.0372%.
As for `O=S1(=O)CCCN1Cc1coc(-c2cccs2)n1`, the Percent Effect was -3.68%.
As for `O=C(NCC1CCOC1)c1ccc(OCC(F)(F)F)nc1` (stereo not given), the figure is -2.12%; as for `CNS(=O)(=O)Cc1ccc(CNc2cncc(-n3cccn3)n2)cc1`, -0.637%.
Take `CCCNC(=O)NC(=O)CN(CC(C)O)c1ccccc1` (stereo not given): the Percent Effect amounted to 1.53%.
To `Cc1nn(C)c(N2CCOCC2)c1CNC(C)c1cccnc1` (stereo not given) belongs -8.69%; to `CN(C)c1nccc(N2CCO[C@H]3CN(CC4CCOCC4)C[C@H]32)n1`, -1.41%; to `Cc1noc(C)c1CN(C)C(=O)NC1CCN(c2ncccn2)CC1`, 0.9%.
Consider `Cc1cnc(N)c(C(=O)C2CCN(C(=O)c3ccccc3F)CC2)c1`, for which the Percent Effect is -1.9%.
With `NC(=O)N1CCC2(CC1)CN(Cc1cccnc1)C(=O)CO2`, the Percent Effect came to 0.66%.
Consider `CCc1nc(CN2CCCN(C(=O)c3cn[nH]c3CC)CC2)cs1`, for which the Percent Effect was -1.54%.
Consider `CCc1nc(CN(CC(N)=O)C(C)C)cs1`, for which the Percent Effect came to 0.799%.
For the compound `CC(C)(C)c1nnc(CN2CCCC(Cn3cncn3)C2)o1` (stereo not given), the Percent Effect was 0.322%.
Take `O=c1nc(SCc2ccncc2)c2c(n1CCO)CCCC2`: the Percent Effect was -6.81%.
As for `CNC(=O)[C@@]12CCO[C@@H]1CCN(S(=O)(=O)c1cccc(C)c1)C2`, the figure is -4.6%; as for `COc1ccc2c(c1)CN(Cc1nc3c(cnn3C)c(=O)[nH]1)CC2`, -4.4%.
Regarding `COC(=O)CC(c1ccc(OC)c(OC)c1)c1oc(C)cc(=O)c1O` (stereo not given), the Percent Effect was -0.938%.
To `CC(C)c1nc(C2CCCN2CCCc2nc3ccccc3o2)no1` (stereo not given) belongs -3.53%; to `CC(=O)N1CCN(C(=O)C(C)n2cncn2)CC1` (stereo not given), -4.44%; to `Cc1[nH]/c(=N\C(=O)c2csc(NCC(C)C)n2)sc1C`, 0.43%.
To `CC[C@@]1(O)CCN(C(=O)c2ccc(SC)cc2)C[C@H]1O` belongs -1.2%; to `CC(NC(=O)NCCCO)c1ccc2c(c1)OCCO2` (stereo not given), 0.291%.
For the compound `Cn1nnc2c1C(COCc1ccccn1)CN(C(=O)c1cccs1)C2` (stereo not given), the Percent Effect was 0.388%.
As for `Cc1ccc(C)c(-c2csc(N)c2C#N)c1`, the figure is 2.35%.
To `CC(=O)N1[C@@H](C(=O)NCC2CC2)C[C@@H]2CN(Cc3ccco3)C[C@@H]21` belongs 0.523%; to `COCCN1CCc2cc(C(=O)N(C)C)c(NC(C)C)nc2CC1`, -1.31%.
Regarding `CCn1cnnc1CNC(=O)N(C)Cc1ccc2c(c1)OCCO2`, the Percent Effect is 14.5%.
As for `Cc1noc(C)c1CNC(=O)N1CCN(Cc2cscn2)CC1`, the figure is 0.233%; as for `Cc1cc(CN2CCCC2Cn2cncn2)no1` (stereo not given), -4.72%; as for `COc1ccc(C(=O)N2CCCCC2c2nc(C)cs2)nn1` (stereo not given), -4.46%.
To `Cc1nc(-c2ccsc2)ccc1C(=O)O` belongs -0.501%; to `Cc1cc2n(n1)CC(CNC1CCN(Cc3ccccc3C)CC1)CN2` (stereo not given), 4.64%.
To `c1ccc(-n2cc(CN3CCCC(Cn4cncn4)C3)nn2)cc1` (stereo not given) belongs -9.82%; to `CCn1nc(C)c2ncnc(NCCCN3CCOCC3)c21`, -3.37%; to `Cc1nn(C)c(N(C)C)c1CNCC(O)COc1ccc(F)cc1` (stereo not given), -7.16%.
For `CC(C)CN1C(=O)C2(CCN(Cc3nccs3)C2)c2ccccc21` (stereo not given), the Percent Effect is -0.662%.
For `CC(C)S(=O)(=O)c1nnc(CCNC(=O)OC(C)(C)C)o1`, the Percent Effect came to 2.85%.
As for `CCCNC(=O)N1CCN(Cc2cc(C)no2)CC1`, the figure is -0.393%; as for `O=C(CSc1ccc(F)c(F)c1)NS(=O)(=O)c1ccc2c(c1)OCCO2`, 3.35%; as for `Cn1ccnc1CN1CCC2(COCCN(Cc3ccsc3)C2)C1` (stereo not given), -5.11%.
